The whole screen tested about 69,000 compounds, of which about 8,600 (12%) showed an effect of 50% or more. The sample holds strong results, similar compounds and a random draw of the others, so the mix is not that of the screen.

This experiment relates to Plasmodium berghei. Description: Screen against P. berghei liver stage (PbLuc), transformed with Luciferase, at 10uM. To be noted: tested at 10 uM. The experiment is classed as functional, HepG2.
For `COc1ccc2c(c1)OCC(CNc1cc(N)nc(SC)n1)C2` (stereo unspecified), the INHIBITION came to 69.8%.

Turning to `CCS(=O)(=O)Nc1ccn(Cc2c(F)cccc2Cl)n1`, the INHIBITION is recorded as -39.5%.

As to `CSCC[C@@H](CO)NC(=O)c1ccc2nc(NS(C)(=O)=O)sc2c1`, the INHIBITION was 46.7%.

For `CCC(C(=O)NCC1CCN(c2ccncc2)CC1)N(C)C` (stereo unspecified), the INHIBITION was found to be 34.9%.

Consider `Cc1nn(C)cc1-c1cncn1CCc1ccc2c(c1)OCCO2`, for which the INHIBITION is 27.6%.

As for `O=C(Nc1cccnc1)[C@@H]1CCO[C@@H]2CCN(Cc3cccnc3)C[C@@H]21`, the INHIBITION was 12.7%.

With `O=C(O)CSc1nccc(-c2ccc3c(c2)OCO3)n1`, the INHIBITION amounted to 8.51%.

For the molecule `CS(=O)(=O)N1CCOCC2(CCN(c3ccccn3)C2)C1` (stereo unspecified), the INHIBITION is given as 5.96%.

Consider `COc1ccccc1N1CCN(C(=O)c2ccoc2)CC1`, for which the INHIBITION was found to be -17.4%.

As to `O=C(Cc1ccccn1)N1CCC2(CC1)CN(CC1CC1)C(=O)CO2`, the INHIBITION is on record as 15.3%.

Consider `CC(CNC(=O)c1ccc(Cl)cc1F)N1CCCC1` (stereo unspecified), for which the INHIBITION stood at 51.4%.

On to `NS(=O)(=O)c1cc(C(=O)N2CCCCC2)cs1`, for which the INHIBITION was found to be 30.7%.

With `c1cnn(CC2CCCN2c2ncnc3ccsc23)c1` (stereo unspecified), the INHIBITION turned out to be 57.8%.

With `Cn1ccnc1C1CCN(C(=O)COCC(F)(F)C(F)F)CC1`, the INHIBITION is reported as 59.1%.

Consider `CC(c1nc(C2CC2)no1)N(C)Cc1ccc(C#N)cc1` (stereo unspecified), for which the INHIBITION is recorded as -4.4%.

In the case of `CN(Cc1cccc(C(N)=O)c1)Cc1nc2c(cnn2C)c(=O)[nH]1`, the INHIBITION is given as -29.7%.

For the molecule `CN(C)c1cc(C(=O)N2CCCN(Cc3nccn3C)CC2)ccn1`, the INHIBITION was 29.2%.

For the molecule `Cc1ncsc1CN1C[C@H](C(=O)NC2CCCC2)[C@@H]2CCO[C@@H]2C1`, the INHIBITION is 52%.

In the case of `CCN1CCN(c2nc(O)cc(Cc3ccccc3F)n2)CC1`, the INHIBITION is 10.9%.

In the case of `CNc1nc(C)c(C(=O)N2C[C@@H]3CC[C@H]2CN(c2cnccn2)C3)s1`, the INHIBITION was -26.1%.

With `Cc1cccc(CN2CCC(N(C)Cc3nnc(C4CC4)n3C)C2)c1` (stereo unspecified), the INHIBITION is reported as 38.5%.

As for `OC1CCCN(Cc2c(-c3ccco3)[nH]c3ncccc23)C1` (stereo unspecified), the INHIBITION turned out to be 35.3%.

Consider `Cc1nc(C2CCN(S(C)(=O)=O)CC2)nc(N2CCCC2)c1C`, for which the INHIBITION is given as 11.25%.

For the molecule `COCC(=O)NC(c1ccc(Cl)cc1)C(F)(F)F` (stereo unspecified), the INHIBITION is given as -21.8%.

Take `c1cc(C2CCCN2CC2CCCCC2)n[nH]1` (stereo unspecified): the INHIBITION was -12.3%.

For the molecule `CC(C)CCNC(=O)c1c(-n2cnnn2)sc2c1CCCC2`, the INHIBITION is 23.4%.

Turning to `COc1cc(CNC(=O)COC2CCCC2)ccc1O`, the INHIBITION is 9.06%.

Take `Cc1nc(C)c(C(=O)N2CCN(CCOc3ccccc3C)CC2)o1`: the INHIBITION is reported as 66.3%.

In the case of `Cc1occc1C(=O)N1CCCC2(CCN(CCN3CCCC3)C2=O)C1` (stereo unspecified), the INHIBITION turned out to be 23.5%.

Turning to `O=C(c1ccncc1)N1CCCn2c(CN3CCCC3)nnc2C1`, the INHIBITION is listed as 35.7%.

On to `Cc1nc(NCc2ccccn2)c2c(n1)c(C)nn2C`, for which the INHIBITION was 57.4%.

For the molecule `FC(F)(F)c1ccc2nc([C@H]3CCN(C4CCOCC4)C3)[nH]c2c1`, the INHIBITION was determined as 53%.

On to `CCO[C@H]1CN(C)C[C@@H]1NC(=O)c1cc(C)nc2c(C)cccc12`, for which the INHIBITION was 24.3%.

On to `CCCc1noc(C(C)N2CCN(Cc3nc(C)c(C)o3)CC2)n1` (stereo unspecified), for which the INHIBITION was -12.25%.

In the case of `O=C(c1cccnc1)N1CCc2c(COCC3CC3)cncc2C1`, the INHIBITION was -5.05%.

`COC1C[C@@H]2CN(C(=O)c3cc4ccc(F)cc4[nH]3)C[C@@H]2C1` (stereo partly specified): the INHIBITION is -36.1%.

Turning to `COC(=O)CCN1CCC(NC(=O)OC(C)(C)C)CC1`, the INHIBITION was determined as 50.2%.

Turning to `O=C(Cn1c(-c2ccco2)cc2cccnc21)N1CCCC1`, the INHIBITION is reported as -16.8%.

On to `Cc1ccc(OCCCC(=O)Nc2nonc2C)cc1C`, for which the INHIBITION is reported as 86.1%.

Turning to `Cc1cc(CN2CCCN(c3ccc(C#N)cc3)CC2)no1`, the INHIBITION is given as 29.17%.

Regarding `COC(=O)c1ccoc1CN(C)CC(=O)NC1CCS(=O)(=O)C1` (stereo unspecified), the INHIBITION was determined as 17.9%.

Take `CC(C)N(Cc1ccc(C#N)cc1)Cc1nnsc1Cl`: the INHIBITION is recorded as 22.4%.

With `O=C(Nc1ccccc1C(=O)NCCN1CCOCC1)c1ccco1`, the INHIBITION is 38.7%.

In the case of `CCN1C[C@H]2C3(CCN(S(=O)(=O)CC)CC3)CC[C@@]2(C(=O)N(C)C)C1`, the INHIBITION is 13.7%.

Regarding `Cc1ccncc1C(=O)N1CCCC(C(=O)CCc2ccccc2)C1` (stereo unspecified), the INHIBITION is listed as -34.8%.

With `Cc1cccc(-c2cccc(CC3(C(=O)O)CCOCC3)c2)c1`, the INHIBITION is on record as 13.5%.

For the molecule `CC(C)Cc1ncc2c(n1)CN(c1cc(NCCO)nc(N)n1)C2`, the INHIBITION worked out at 27.7%.

Take `COCCNCc1cc2cc(C)cc(C)c2[nH]c1=O`: the INHIBITION was 14.6%.

As for `CCN(Cc1ccco1)C(=O)NCC(C)N1CCc2sccc2C1` (stereo unspecified), the INHIBITION is -3.72%.

For the molecule `CN(C)c1ncc(-c2cc(C(=O)NCCO)n(CC3CC3)c2)cn1`, the INHIBITION is 26.3%.

With `Cc1nn(C)c(N2CCOCC2)c1CNC(c1ccccc1)C1CC1` (stereo unspecified), the INHIBITION was determined as 14.6%.

The record behind these values is ChEMBL document CHEMBL4513216, “Probing the Open Global Health Chemical Diversity Library for Multistage-Active Starting Points for Next-Generation Antimalarials” (ACS Infect Dis, 2020).
